# Assay results: the supplement of paper PMC8728848
# This is one part of a sample in which the strongest signals are shown more often than they occur.
# Columns and labels:
# Assay in all cases: glycan array binding signal (z-score within array); higher = stronger binding
# Details in all cases: glycan notation: IUPAC condensed, linker removed
# [1] = molecular target: Fuc(a1-2)Gal(b1-3)GlcNAc(b1-2)Man(a1-3)[Fuc(a1-2)Gal(b1-3)GlcNAc(b1-2)Man(a1-6)]Man(b1-4)GlcNAc(b1-4)GlcNAc
# Procedure, shortened: (§1)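 Negative Z-scores can be read as non-binding. The Z-score is calculated within each array and then averaged across arrays of one protein sequence at different concentrations or buffers and across linkers. Arrays, 3228 in all, were curated from the Consortium for Functional Glycomics database and kept only where the protein sequence was available.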
# [2] = molecular target: Fuc(a1-2)Gal(b1-4)GlcNAc
# Procedure, shortened: as §1
# [3] = molecular target: Fuc(a1-2)Gal(b1-4)GlcNAc(b1-2)[Fuc(a1-2)Gal(b1-4)GlcNAc(b1-4)]Man(a1-3)[Fuc(a1-2)Gal(b1-4)GlcNAc(b1-2)Man(a1-6)]Man(b1-4)GlcNAc(b1-4)GlcNAc
# Procedure, shortened: as §1
# [4] = molecular target: Fuc(a1-2)Gal(b1-4)GlcNAc(b1-3)Gal(b1-4)GlcNAc
# Procedure, shortened: as §1
# [5] = molecular target: Fuc(a1-2)Gal(b1-4)[Fuc(a1-3)]GlcNAc
# Procedure, shortened: as §1
# [6] = molecular target: Fuc(a1-2)[Gal(a1-3)]Gal(b1-3)GlcNAc(b1-3)GalNAc
# Procedure, shortened: as §1
# [7] = molecular target: Fuc(a1-2)[Gal(a1-3)]Gal(b1-4)GlcNAc(b1-3)[Fuc(a1-2)[Gal(a1-3)]Gal(b1-4)GlcNAc(b1-6)]GalNAc
# Procedure, shortened: as §1
# [8] = molecular target: Fuc(a1-2)[Gal(a1-3)]Gal(b1-4)[Fuc(a1-3)]GlcNAc(b1-3)GalNAc
# Procedure, shortened: as §1
# [9] = molecular target: Fuc(a1-2)[GalNAc(a1-3)]Gal(b1-3)GlcNAc
# Procedure, shortened: as §1
# [10] = molecular target: Fuc(a1-2)[GalNAc(a1-3)]Gal(b1-4)GlcNAc(b1-3)Gal(b1-4)GlcNAc
# Procedure, shortened: as §1
# [11] = molecular target: Fuc(b1-3)GlcNAc
# Procedure, shortened: as §1
# [12] = molecular target: Gal(a1-3)Gal(b1-4)GlcNAc(b1-2)Man(a1-3)[Gal(a1-3)Gal(b1-4)GlcNAc(b1-2)Man(a1-6)]Man(b1-4)GlcNAc(b1-4)GlcNAc
# Procedure, shortened: as §1
# [13] = molecular target: Gal(b1-2)Gal
# Procedure, shortened: as §1
# [14] = molecular target: Gal(b1-3)Gal(b1-4)GlcNAc
# Procedure, shortened: as §1
# [15] = molecular target: Gal(b1-3)Gal(b1-4)GlcNAc(b1-2)Man(a1-3)[Gal(b1-3)Gal(b1-4)GlcNAc(b1-2)Man(a1-6)]Man(b1-4)GlcNAc(b1-4)GlcNAc
# Procedure, shortened: as §1
# [16] = molecular target: Gal(b1-3)GlcNAc
# Procedure, shortened: as §1
# [17] = molecular target: Gal(b1-3)GlcNAc(b1-3)GalNAc
# Procedure, shortened: as §1
# [18] = molecular target: Gal(b1-3)GlcNAc6S
# Procedure, shortened: as §1
# [19] = molecular target: Gal(b1-3)[Neu5Ac(a2-6)]GalNAc
# Procedure, shortened: as §1
# [20] = molecular target: Gal(b1-4)GalNAc(b1-3)[Fuc(a1-2)]Gal(b1-4)GlcNAc
# Procedure, shortened: as §1
# [21] = molecular target: Gal(b1-4)GlcNAc(b1-2)Man(a1-6)Man(b1-4)GlcNAc(b1-4)GlcNAc
# Procedure, shortened: as §1
# [22] = molecular target: Gal(b1-4)GlcNAc(b1-2)Man(a1-6)[GlcNAc(b1-2)Man(a1-3)]Man(b1-4)GlcNAc(b1-4)GlcNAc
# Procedure, shortened: as §1
# [23] = molecular target: Gal(b1-4)GlcNAc(b1-3)Gal(b1-4)Glc
# Procedure, shortened: as §1
# [24] = molecular target: Gal(b1-4)GlcNAc(b1-3)Gal(b1-4)GlcNAc(b1-3)Gal(b1-4)GlcNAc(b1-3)Gal(b1-4)GlcNAc(b1-2)Man(a1-3)[Gal(b1-4)GlcNAc(b1-3)Gal(b1-4)GlcNAc(b1-3)Gal(b1-4)GlcNAc(b1-3)Gal(b1-4)GlcNAc(b1-2)Man(a1-6)]Man(b1-4)GlcNAc(b1-4)[Fuc(a1-6)]GlcNAc
# Procedure, shortened: as §1
# [25] = molecular target: Gal(b1-4)GlcNAc(b1-3)Gal(b1-4)GlcNAc(b1-3)Gal(b1-4)GlcNAc(b1-3)Gal(b1-4)GlcNAc(b1-3)Gal(b1-4)GlcNAc(b1-3)Gal(b1-4)GlcNAc(b1-2)Man(a1-3)[Gal(b1-4)GlcNAc(b1-3)Gal(b1-4)GlcNAc(b1-3)Gal(b1-4)GlcNAc(b1-3)Gal(b1-4)GlcNAc(b1-3)Gal(b1-4)GlcNAc(b1-3)Gal(b1-4)GlcNAc(b1-2)Man(a1-6)]Man(b1-4)GlcNAc(b1-4)GlcNAc
# Procedure, shortened: as §1
# [26] = molecular target: Gal(b1-4)GlcNAc(b1-3)Gal(b1-4)GlcNAc(b1-3)GalNAc
# Procedure, shortened: as §1
# [27] = molecular target: Gal(b1-4)GlcNAc(b1-3)Gal(b1-4)GlcNAc(b1-3)[Gal(b1-4)GlcNAc(b1-3)Gal(b1-4)GlcNAc(b1-6)]GalNAc
# Procedure, shortened: as §1
# [28] = molecular target: Gal(b1-4)GlcNAc(b1-3)[Gal(b1-4)GlcNAc(b1-6)]GalNAc
# Procedure, shortened: as §1
# [29] = molecular target: Gal(b1-4)GlcNAc6P
# Procedure, shortened: as §1
binder,measurement,setting,value
"AAL (Agrocybe aegerita), Q6WY08 (protein) MQGVNIYNISAGTSVDLAAPVTTGDIVTFFSSALNLNAGAGNPNNTTLNLFAENGAYLLHIAFRLQENVIIFNSRQPDGPWLVEQRVSDVANQFAGIDGKAMVTVFDHGDKYQVVINEKTVIQYTKQISGLTLSLSYNATEETSIFSTVVEAVTYTGLALEHHHHHH",glycan array binding signal (z-score),[1],-0.105
same,glycan array binding signal (z-score),[2],-0.146
same,glycan array binding signal (z-score),[3],-0.119
same,glycan array binding signal (z-score),[4],-0.138
same,glycan array binding signal (z-score),[5],-0.147
same,glycan array binding signal (z-score),[6],-0.119
same,glycan array binding signal (z-score),[7],-0.138
same,glycan array binding signal (z-score),[8],-0.136
same,glycan array binding signal (z-score),[9],-0.152
same,glycan array binding signal (z-score),[10],-0.112
same,glycan array binding signal (z-score),[11],-0.123
same,glycan array binding signal (z-score),[12],7.5
same,glycan array binding signal (z-score),[13],-0.141
same,glycan array binding signal (z-score),[14],-0.135
same,glycan array binding signal (z-score),[15],6.91
same,glycan array binding signal (z-score),[16],-0.146
same,glycan array binding signal (z-score),[17],-0.149
same,glycan array binding signal (z-score),[18],-0.129
same,glycan array binding signal (z-score),[19],-0.159
same,glycan array binding signal (z-score),[20],-0.135
same,glycan array binding signal (z-score),[21],-0.162
same,glycan array binding signal (z-score),[22],-0.145
same,glycan array binding signal (z-score),[23],-0.142
same,glycan array binding signal (z-score),[24],-0.096
same,glycan array binding signal (z-score),[25],-0.099
same,glycan array binding signal (z-score),[26],-0.131
same,glycan array binding signal (z-score),[27],-0.125
same,glycan array binding signal (z-score),[28],-0.153
same,glycan array binding signal (z-score),[29],-0.163
